From PubChem BioAssay (EPA / NIEHS) come the findings set out here.

The structures appear in SMILES notation. Inconclusive results are not listed. Active and inactive are the calls of the source. Rule for the calls: active = hit-call score of the fitted dose curve at least 0.9, where 1 is the maximum; inconclusive = response in the unintended direction; inactive = score below 0.9.

Test [1] addresses Estrogen receptor (Homo sapiens) + Estrogen receptor beta (Homo sapiens) (UniProt P03372+Q92731). The test is described as follows: OT_ER_ERaERb_1440: Odyssey Thera (OT) 24-hour HEK293T Protein-Complementation Assay for Estrogen Receptor-alpha/-beta Homodimer (AID 2283356).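 Note: heteromer of ER alpha and ER beta binding domains; hits raise reporter fluorescence and both agonists and antagonists give an increase.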 The procedure, abridged: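 Readout: mean fluorescence intensity in nucleus (agonists) or nucleus plus cytoplasm (antagonists), read by laser scanning cytometer after 24 h compound exposure of HEK293T cells carrying ERα/ERβ LBD fragment-complementation constructs; DMSO baseline.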

For test [2], the target named is Estrogen receptor beta (Homo sapiens) (UniProt Q92731). In words: OT_ER_ERbERb_0480: Odyssey Thera (OT) 8-hour HEK293T Protein-Complementation Assay for Estrogen Receptor-beta/-beta Homodimer (AID 2283357).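 Note: active means signal gain over DMSO baseline.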 The procedure, abridged: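 Fluorescence intensity, nuclear for agonists and nuclear plus cytoplasmic for antagonists, was quantified by laser scanning cytometry versus vehicle after 8 h treatment. The cells were HEK293T stably carrying ER beta LBD fragment-complementation partners.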

The target of test [3] is human Thyroid Receptor Alpha (TRa), THRA (gene 7067) (UniProt P10827). The test is described as follows: NVS_NR_hTRa_Antagonist: NovaScreen (NVS) Nuclear Receptor Binding Assay for human Thyroid Receptor Alpha Antagonism (TRa) (AID 2283362).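 Note: activity is loss of signal relative to DMSO baseline.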 The procedure, abridged: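 AlphaLISA chemiluminescent immunoassay readout, taken 1 h post-dosing in a cell-free system with extracted protein. Activity was scored as signal loss against DMSO negative control, from duplicate single-concentration (25 uM) testing followed by concentration-response follow-up.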

The target of test [4] is Nuclear receptor subfamily 1 group I member 2 (Homo sapiens) (UniProt O75469). In words: NVS_NR_hPXR: NovaScreen (NVS) Nuclear Receptor Binding Assay for human Pregnane X Receptor (PXR) (AID 2283365).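 Note: a drop in FRET signal versus DMSO baseline means the compound binds.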 The method, boiled down:
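TR-FRET signal read at 2 h in a cell-free human PXR binding format. DMSO served as negative control and baseline; activity scored as signal loss. Single-concentration duplicate screen (25 uM), then concentration-response follow-up.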

The target in test [5] is guinea pig Sigma Receptor, Non-selective Binding, SIGMAR1 (gene 100135589) (UniProt Q60492). The test is described as follows: NVS_OR_gSIGMA_NonSelective: NovaScreen (NVS) Nuclear Receptor Binding Assay for guinea pig Sigma Receptor, Non-selective Binding (AID 2283367). The method, boiled down: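 Radioligand displacement on guinea pig brain membranes, read by filter-based scintillation counting 1 h after dosing. Loss of signal versus DMSO; initial duplicate single-point screen at 25 uM, actives followed in concentration series.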
Sequence of guinea pig Sigma Receptor, Non-selective Binding, SIGMAR1 (gene 100135589) (Q60492 whole entry, looked up): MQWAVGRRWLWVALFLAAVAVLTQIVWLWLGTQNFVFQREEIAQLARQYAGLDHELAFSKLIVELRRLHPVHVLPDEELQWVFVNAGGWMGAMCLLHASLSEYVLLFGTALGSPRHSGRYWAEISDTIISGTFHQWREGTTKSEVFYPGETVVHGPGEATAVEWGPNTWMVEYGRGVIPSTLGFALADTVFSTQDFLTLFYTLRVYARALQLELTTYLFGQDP

The target in test [6] is human Serotonin Transporter (SERT), SLC6A4 (gene 6532) (UniProt P31645). The test is described as follows: NVS_TR_hSERT: NovaScreen (NVS) Transporter Assay for human Serotonin Transporter (SERT) (AID 2283372). The method, boiled down: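 Radioligand binding to native SERT in human platelet membranes, read by filter-based scintillation counting 1 h after dosing. Primary screen in duplicate at 25 uM; actives followed up in concentration series; loss of signal versus DMSO baseline.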

Test [7] concerns the target rat Serotonin Transporter (SERT), Slc6a4 (gene 25553) (UniProt P31652). In words: NVS_TR_rSERT: NovaScreen (NVS) Transporter Assay for rat Serotonin Transporter (SERT) (AID 2283375). The method, boiled down: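 Radioligand displacement, filter scintillation readout; rat forebrain membrane prep, 1 h post-dose. Single-conc 25 uM duplicate screen, then concentration-response on actives. Loss of signal vs DMSO baseline.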

In test [8] the target is human Dopamine Transporter (DAT), SLC6A3 (gene 6531) (UniProt Q01959). The test is described as follows: NVS_TR_hDAT: NovaScreen (NVS) Transporter Assay for human Dopamine Transporter (DAT) (AID 2283374).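 Note: activity means loss of bound radioligand signal relative to DMSO.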 The procedure, abridged: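 Cell-free radioligand displacement binding at human DAT, 1 h after dosing, with filtration and scintillation counting. Primary screen in duplicate at 25 uM, actives then in concentration series. Loss of bound signal versus DMSO scored.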
Sequence of human Dopamine Transporter (DAT), SLC6A3 (gene 6531) (Q01959 whole entry, looked up): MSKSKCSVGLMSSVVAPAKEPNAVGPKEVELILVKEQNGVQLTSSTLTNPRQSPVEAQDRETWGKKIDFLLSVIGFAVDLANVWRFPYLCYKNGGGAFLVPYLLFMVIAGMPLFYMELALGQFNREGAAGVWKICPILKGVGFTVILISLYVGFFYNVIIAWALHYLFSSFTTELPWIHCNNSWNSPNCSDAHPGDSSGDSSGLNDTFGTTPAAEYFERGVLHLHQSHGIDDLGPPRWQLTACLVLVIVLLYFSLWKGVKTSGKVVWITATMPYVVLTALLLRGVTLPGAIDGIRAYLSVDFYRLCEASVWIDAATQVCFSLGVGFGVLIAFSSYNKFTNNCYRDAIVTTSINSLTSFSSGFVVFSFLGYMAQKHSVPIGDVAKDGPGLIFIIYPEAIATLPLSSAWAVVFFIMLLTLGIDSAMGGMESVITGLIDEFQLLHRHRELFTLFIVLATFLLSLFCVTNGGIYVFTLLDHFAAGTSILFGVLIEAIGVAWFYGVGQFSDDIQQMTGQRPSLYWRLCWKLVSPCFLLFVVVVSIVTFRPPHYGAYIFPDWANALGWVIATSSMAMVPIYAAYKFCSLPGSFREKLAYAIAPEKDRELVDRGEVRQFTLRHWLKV

Test [9] addresses Retinoic acid receptor alpha (Homo sapiens) (UniProt P10276). In words: NVS_NR_hRAR_Antagonist: NovaScreen (NVS) Nuclear Receptor Binding Assay for human Retinoic Acid Alpha Receptor Antagonism (RAR) (AID 2283358). The procedure, abridged:
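Cell-free TR-FRET binding assay with extracted human RARalpha in antagonist mode, read 2 h after dosing. Loss of signal was fitted relative to DMSO; the primary screen used 25 uM in duplicate, with concentration series on follow-up.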

Test [10] has as its system guinea pig Dopamine Transporter (DAT), gene 100714898. In words: NVS_TR_gDAT: NovaScreen (NVS) Transporter Assay for guinea pig Dopamine Transporter (DAT) (AID 2283369).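 Note: active compounds lower bound radioligand signal relative to DMSO.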 The method, boiled down: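 Cell-free striatal membrane prep (guinea pig), 2 h exposure, filtration + scintillation readout of radioligand binding. Single-point 25 uM duplicate; actives rerun singleton, top conc 50 uM.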

Test [11] addresses Peroxisome proliferator-activated receptor gamma (Homo sapiens) (UniProt P37231). In words: NVS_NR_hPPARg: NovaScreen (NVS) Nuclear Receptor Binding Assay for human Peroxisome Proliferator-activated Receptor gamma (PPARg) (AID 2283370). The method, boiled down:
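FP read-out, 2 h post-dose, cell-free extracted receptor protein. Signal loss vs DMSO negative control = binding activity. Single-conc duplicate HTS at 25 uM; concentration-response follow-up for actives.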

A further test addresses PGR (gene 5241) (UniProt P06401). In words: NVS_NR_hPR: NovaScreen (NVS) Nuclear Receptor Binding Assay for human Progestron Receptor (PR) (AID 2283360).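 Note: active means loss of bound radioligand signal versus DMSO baseline.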 The procedure, abridged:
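Radioligand competition binding on receptor extracted from T47D cells, read by scintillation counting 18 h after dosing. Loss of signal versus DMSO; primary screen in duplicate at 25 uM, actives followed in concentration series.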

Test [12] has as its target Glucocorticoid receptor (Homo sapiens) (UniProt P04150). In words: NVS_NR_hGR: NovaScreen (NVS) Nuclear Receptor Binding Assay for human Glucocorticoid Receptor (GR) (AID 2283363).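 For AC50: activity is loss of specific radioligand binding signal relative to DMSO.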 The method, boiled down:
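Cell-free radioligand displacement assay on extracted human GR, read 16 h after dosing by filter-based scintillation counting. Screened in duplicate at 25 uM, then concentration series for actives; loss of signal versus DMSO baseline.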

In test [13] the target is human Norepinephrine Transporter (NET), SLC6A2 (gene 6530) (UniProt P23975). In words: NVS_TR_hNET: NovaScreen (NVS) Transporter Assay for human Norepinephrine Transporter (NET) (AID 2283377).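 For AC50: displacement of radioligand from human NET seen as loss of scintillation signal.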 The procedure, abridged:
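Cell-free radioligand binding using CHO-derived membrane protein expressing human NET, read by filter scintillation counting 1 h after dosing; loss of signal vs DMSO. Initial duplicate screen at 25 uM, actives retested in concentration series.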

Test [14] concerns the target mouse Estrogen Receptor alpha (Era), Esr1 (gene 13982) (UniProt P19785). In words: NVS_NR_mERa: NovaScreen (NVS) Nuclear Receptor Binding Assay for mouse Estrogen Receptor alpha (Era) (AID 2283378).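 Note: hit means loss of bound radioligand signal relative to DMSO.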 The procedure, abridged:
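Filter scintillation counts of bound radioligand, measured 18 h post-dose, gave the readout; decreased signal relative to DMSO controls indicated displacement from mouse Era. Primary screen ran in duplicate at 25 uM; active chemicals were retested across concentrations.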

Test [15] has as its target human Peroxisome Proliferator-activated Receptor alpha (PPARa), PPARA (gene 5465) (UniProt Q07869). In words: NVS_NR_hPPARa: NovaScreen (NVS) Nuclear Receptor Binding Assay for human Peroxisome Proliferator-activated Receptor alpha (PPARa) (AID 2283359).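 Note: activity means loss of TR-FRET signal versus DMSO baseline.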 The procedure, abridged:
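Cell-free TR-FRET binding assay with extracted PPARα protein, read 1 h after dosing. Primary screen in duplicate at 25 uM, with actives retested in concentration series. Loss of signal versus DMSO.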

The test system of test [16] is rat Norepinephrine Transporter (NET), gene 83511. The test is described as follows: NVS_TR_rNET: NovaScreen (NVS) Transporter Assay for rat Norepinephrine Transporter (NET) (AID 2283373). The procedure, abridged:
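Rat forebrain membranes; radioligand binding measured by filter-based scintillation counting 1 hour after dosing. Loss of specific binding versus DMSO baseline scored; primary screen in duplicate at 25 uM, actives followed up in concentration series.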

Sequence of Nuclear receptor subfamily 1 group I member 2 (Homo sapiens) (O75469 whole entry, looked up): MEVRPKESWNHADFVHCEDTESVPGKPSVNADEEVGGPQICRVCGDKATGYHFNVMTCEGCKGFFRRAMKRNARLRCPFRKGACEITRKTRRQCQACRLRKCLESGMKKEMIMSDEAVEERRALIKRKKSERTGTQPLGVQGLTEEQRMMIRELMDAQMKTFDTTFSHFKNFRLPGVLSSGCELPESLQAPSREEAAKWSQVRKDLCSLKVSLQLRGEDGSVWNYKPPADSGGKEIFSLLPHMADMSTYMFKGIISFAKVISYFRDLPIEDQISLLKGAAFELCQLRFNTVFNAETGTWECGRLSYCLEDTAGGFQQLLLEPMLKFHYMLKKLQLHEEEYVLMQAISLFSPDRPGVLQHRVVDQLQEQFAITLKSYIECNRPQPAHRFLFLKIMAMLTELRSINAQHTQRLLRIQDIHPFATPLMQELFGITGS
Sequence of Glucocorticoid receptor (Homo sapiens) (P04150 whole entry, looked up): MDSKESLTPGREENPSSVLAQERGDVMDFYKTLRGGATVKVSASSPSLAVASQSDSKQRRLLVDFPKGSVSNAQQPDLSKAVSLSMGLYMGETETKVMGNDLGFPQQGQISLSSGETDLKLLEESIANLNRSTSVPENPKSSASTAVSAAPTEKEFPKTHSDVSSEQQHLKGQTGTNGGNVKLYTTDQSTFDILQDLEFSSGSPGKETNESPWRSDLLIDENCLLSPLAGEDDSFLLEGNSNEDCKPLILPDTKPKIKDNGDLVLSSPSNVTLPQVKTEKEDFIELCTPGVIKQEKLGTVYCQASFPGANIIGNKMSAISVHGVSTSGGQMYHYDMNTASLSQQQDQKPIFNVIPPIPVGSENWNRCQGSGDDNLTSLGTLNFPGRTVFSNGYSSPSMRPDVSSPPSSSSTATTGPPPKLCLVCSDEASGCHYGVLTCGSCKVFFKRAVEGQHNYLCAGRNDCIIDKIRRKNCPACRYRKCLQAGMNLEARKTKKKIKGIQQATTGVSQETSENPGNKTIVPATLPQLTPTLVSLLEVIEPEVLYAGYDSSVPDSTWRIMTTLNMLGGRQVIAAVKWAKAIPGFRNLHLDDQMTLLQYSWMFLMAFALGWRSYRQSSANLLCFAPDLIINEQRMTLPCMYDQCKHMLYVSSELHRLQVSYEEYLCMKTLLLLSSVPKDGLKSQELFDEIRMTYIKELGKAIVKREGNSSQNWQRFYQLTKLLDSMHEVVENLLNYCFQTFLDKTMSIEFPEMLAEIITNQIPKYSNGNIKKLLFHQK
Sequence of Retinoic acid receptor alpha (Homo sapiens) (P10276 whole entry, looked up): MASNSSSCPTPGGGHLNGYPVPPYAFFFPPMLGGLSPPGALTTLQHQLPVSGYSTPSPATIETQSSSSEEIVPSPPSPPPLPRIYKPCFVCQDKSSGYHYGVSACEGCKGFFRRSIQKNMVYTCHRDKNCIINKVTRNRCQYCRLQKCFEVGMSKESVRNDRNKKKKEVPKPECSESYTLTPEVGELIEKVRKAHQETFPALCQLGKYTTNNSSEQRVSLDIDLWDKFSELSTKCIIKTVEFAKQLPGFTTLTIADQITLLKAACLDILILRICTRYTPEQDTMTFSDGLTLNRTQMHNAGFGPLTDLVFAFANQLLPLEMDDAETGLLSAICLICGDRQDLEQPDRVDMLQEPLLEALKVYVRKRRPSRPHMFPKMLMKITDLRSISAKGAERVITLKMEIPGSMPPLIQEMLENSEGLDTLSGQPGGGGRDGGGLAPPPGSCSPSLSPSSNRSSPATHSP
Sequence of Peroxisome proliferator-activated receptor gamma (Homo sapiens) (P37231 whole entry, looked up): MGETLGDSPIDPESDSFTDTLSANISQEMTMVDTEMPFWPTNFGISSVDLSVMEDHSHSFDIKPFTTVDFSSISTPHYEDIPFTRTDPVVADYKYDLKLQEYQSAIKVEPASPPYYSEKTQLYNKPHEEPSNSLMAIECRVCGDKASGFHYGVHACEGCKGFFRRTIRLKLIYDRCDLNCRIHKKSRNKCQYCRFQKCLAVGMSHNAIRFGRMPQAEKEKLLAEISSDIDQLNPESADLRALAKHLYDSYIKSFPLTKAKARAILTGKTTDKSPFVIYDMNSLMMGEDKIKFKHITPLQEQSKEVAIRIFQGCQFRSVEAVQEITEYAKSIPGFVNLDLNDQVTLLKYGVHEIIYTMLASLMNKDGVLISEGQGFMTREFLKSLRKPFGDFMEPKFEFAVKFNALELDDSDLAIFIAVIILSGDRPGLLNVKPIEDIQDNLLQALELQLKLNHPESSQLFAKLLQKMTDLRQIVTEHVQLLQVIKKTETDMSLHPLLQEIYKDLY
Sequence of human Peroxisome Proliferator-activated Receptor alpha (PPARa), PPARA (gene 5465) (Q07869 whole entry, looked up): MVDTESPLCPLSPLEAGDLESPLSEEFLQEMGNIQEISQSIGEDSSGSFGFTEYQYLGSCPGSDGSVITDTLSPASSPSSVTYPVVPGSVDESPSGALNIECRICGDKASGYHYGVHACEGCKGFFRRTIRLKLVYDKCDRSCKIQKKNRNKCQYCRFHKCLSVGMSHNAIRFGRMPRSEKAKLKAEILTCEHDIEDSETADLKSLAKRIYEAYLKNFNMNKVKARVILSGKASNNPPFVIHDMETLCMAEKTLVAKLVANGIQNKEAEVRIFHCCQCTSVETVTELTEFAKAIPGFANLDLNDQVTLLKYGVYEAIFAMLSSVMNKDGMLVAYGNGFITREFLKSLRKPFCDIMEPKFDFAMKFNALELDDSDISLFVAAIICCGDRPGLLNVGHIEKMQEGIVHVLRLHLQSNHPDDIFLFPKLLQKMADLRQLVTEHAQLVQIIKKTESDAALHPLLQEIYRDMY
Sequence of human Norepinephrine Transporter (NET), SLC6A2 (gene 6530) (P23975 whole entry, looked up): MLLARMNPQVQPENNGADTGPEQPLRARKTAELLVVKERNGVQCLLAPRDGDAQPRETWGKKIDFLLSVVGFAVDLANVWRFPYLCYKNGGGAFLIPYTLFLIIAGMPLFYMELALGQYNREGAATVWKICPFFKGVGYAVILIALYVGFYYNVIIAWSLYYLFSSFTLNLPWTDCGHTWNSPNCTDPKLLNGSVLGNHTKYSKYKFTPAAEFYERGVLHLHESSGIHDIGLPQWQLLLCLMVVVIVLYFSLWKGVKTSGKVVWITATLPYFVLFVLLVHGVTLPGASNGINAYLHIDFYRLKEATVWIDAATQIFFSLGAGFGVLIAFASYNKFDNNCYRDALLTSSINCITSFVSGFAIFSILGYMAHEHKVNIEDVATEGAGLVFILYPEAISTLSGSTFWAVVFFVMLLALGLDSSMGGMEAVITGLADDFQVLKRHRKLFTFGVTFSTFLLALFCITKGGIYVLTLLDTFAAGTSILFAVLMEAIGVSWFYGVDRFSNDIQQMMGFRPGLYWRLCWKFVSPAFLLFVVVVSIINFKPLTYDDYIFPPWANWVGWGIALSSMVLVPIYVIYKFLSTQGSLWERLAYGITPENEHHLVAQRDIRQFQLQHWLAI
Sequence of mouse Estrogen Receptor alpha (Era), Esr1 (gene 13982) (P19785 whole entry, looked up): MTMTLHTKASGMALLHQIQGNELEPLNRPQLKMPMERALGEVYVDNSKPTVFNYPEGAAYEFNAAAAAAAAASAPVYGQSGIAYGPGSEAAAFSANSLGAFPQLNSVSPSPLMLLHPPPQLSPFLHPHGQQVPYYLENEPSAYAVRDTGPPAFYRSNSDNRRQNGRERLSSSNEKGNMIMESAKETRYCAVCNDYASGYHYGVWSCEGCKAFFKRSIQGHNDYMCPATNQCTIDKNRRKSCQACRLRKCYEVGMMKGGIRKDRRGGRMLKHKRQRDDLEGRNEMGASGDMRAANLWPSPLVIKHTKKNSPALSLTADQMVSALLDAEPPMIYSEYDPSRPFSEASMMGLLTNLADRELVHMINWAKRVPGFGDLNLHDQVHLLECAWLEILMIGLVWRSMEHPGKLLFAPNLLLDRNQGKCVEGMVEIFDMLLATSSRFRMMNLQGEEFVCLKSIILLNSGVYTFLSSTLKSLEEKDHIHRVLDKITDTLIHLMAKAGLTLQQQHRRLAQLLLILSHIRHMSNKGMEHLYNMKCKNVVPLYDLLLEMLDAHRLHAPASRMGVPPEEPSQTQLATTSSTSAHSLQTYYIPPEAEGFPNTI

The term AC50 denotes the concentration at which the activity in the assay is half-maximal. Take `Cc1nc(-c2ccc3c(c2)CCN(CCC2CCC(NC(=O)/C=C/c4ccc(F)cc4)CC2)CC3)no1` (stereo unspecified): the result in test [1], in test [2], in [3] and in [4] was inactive. The results for the AC50 in [5], in test [6] and in test [7] were 1.03 µM (active), 0.068 µM (active) and 0.201 µM (active), respectively.

`CN1CCCC1=O`: in test [1], the result was inactive. Moreover, the half-maximal activity concentration (AC50) in test [8] is 25 µM (active).

With `Cc1ccc2ncccc2c1`, the molecule was classed as inactive in test [9], in test [3] and in test [8].

With `CC=Cc1ccc(O)c(OC)c1`, the AC50 in test [10] was 16.6 µM (active); in test [8], 8.8 µM (active). Further, the molecule was called inactive in test [11].

With `COc1cc(S(=O)(=O)O)c(C)cc1N=Nc1c(O)ccc2cc(S(=O)(=O)O)ccc12`, in the test with PGR (gene 5241), the half-maximal activity concentration (AC50) is 14.2 µM (active). For the same molecule, the molecule was called inactive in test [12] and in test [13].

Turning to `NC(=O)Cn1c(=O)cc(CCN2CCN(c3nccc4sccc34)CC2)c2ccc(F)cc21`, in test [5], the AC50 is 2.1 µM (active).

With `CC(=O)C(C)=CC1C(C)=CCCC1(C)C` (stereo unspecified), the call in test [11] and in [14] was inactive.

In the case of `Cc1nc(C)nc(N2C[C@@H](C)N(c3ccnc([C@@H](C)O)n3)[C@@H](C)C2)n1`, the AC50 in [5] is 3.21 µM (active).

For `CC1(C)CC(N=C=O)CC(C)(CN=C=O)C1` (stereo unspecified), the AC50 with PGR (gene 5241) was 11.7 µM (active); in [13], 9.14 µM (active). In addition, the outcome in test [3] and in test [8] was inactive.

In the case of `FC(F)(F)C(F)(F)C(F)(F)C(F)(F)C(F)(F)C(F)(F)CCI`, the call in test [9] and in [4] was inactive. The AC50 in test [5] is 3.3 µM (active).

Take `CCOc1ccc2c(c1)C(C)=CC(C)(C)N2`: the molecule was classed as inactive in test [15], in [3], in [11] and in [13]. Further, the results for the AC50 (with PGR (gene 5241); in test [5]) were 9.2 µM (active) and 16.4 µM (active), respectively.

Consider `Nc1ccc2c(c1)C(=O)c1ccccc1C2=O`, for which the molecule was classed as inactive in [3], in test [12], in test [11] and in test [13].

For `C=CCc1ccc(O)c(OC)c1`, the AC50 in [11] is 25 µM (active).

On to `COc1ccc(C)cc1N`, for which, in test [9], the result was inactive.

For the molecule `C=CCOC(=O)c1ccccc1C(=O)OCC=C`, the outcome in test [15] was inactive. Besides, the concentration at half-maximal activity (AC50) in [11] is 0.00781 µM (active); in test [16] it was 25 µM (active).

Regarding `Cc1ccc(C)c(O)c1C`, the AC50 in test [8] is 10.3 µM (active).

As for `CC(CO)OC(C)CO` (stereo unspecified) (tested in a mixture with another compound), the molecule was called inactive in test [15] and in test [4].

Regarding `Cc1cc(NC(=O)C(=O)O)cc(C)c1Oc1ccc(O)c2c1CCC2`, the molecule was called inactive in test [15] and in test [3]. In addition, the AC50 with PGR (gene 5241) is 7.64 µM (active).

With `CCCCCCCCCCCCCCCCCC(=O)O`, the AC50 in test [15] was 0.608 µM (active).

For the molecule `Cc1ccccc1Cl`, the AC50 in test [5] was 15.7 µM (active). Moreover, the molecule was called inactive in test [14].

As to `CCCc1cc(=O)[nH]c(=S)[nH]1`, the molecule was classed as inactive in test [8] and in [14].

Regarding `CC(=O)OC/C=C(\C)CCC=C(C)C`, the molecule was classed as inactive in test [4] and in [11].

For the molecule `CN1CCN(Cc2cc(-c3ccc4[nH]c(=O)oc4c3)co2)[C@@H](c2ccc(F)cc2)C1`, the AC50 was 13.2 µM (active) in [12]; 5.66 µM (active) in test [5]; 5.69 µM (active) in test [10]; 3.37 µM (active) in test [6]; 1.99 µM (active) in test [8]; 2.52 µM (active) in test [7]. Also, the concentration at half-maximal activity (AC50) in test [13] was 12.7 µM (active); in test [14], 5.79 µM (active).

In the case of `NCCO`, the molecule was called inactive in [9].

With `Nc1ccc(S(=O)(=O)c2ccc(N)cc2)cc1`, the call (with PGR (gene 5241); in test [13]) was inactive. Moreover, the concentration at half-maximal activity (AC50) in test [10] is 25 µM (active); in [8] it was 3.85 µM (active).

As for `COc1ccc(S(=O)(=O)N2C(=O)[C@@](c3ccccc3OC)(N3C[C@H](O)C[C@H]3C(=O)N(C)C)c3cc(Cl)ccc32)c(OC)c1`, the half-maximal activity concentration (AC50) in [12] is 5.95 µM (active); in [10], 25 µM (active); in test [13] it was 41.6 µM (active). Moreover, the result in [11] and in test [8] was inactive.

`CC1(C)NC(=O)NC1=O`: in test [14], the call was inactive.

`CN[C@H]1CC[C@@H](c2ccc(Cl)c(Cl)c2)c2ccc(S(N)(=O)=O)cc21`: the molecule was classed as inactive (in the test with PGR (gene 5241); in test [11]; in test [14]).

For the molecule `COc1ccc2c(c1)c(CC(=O)O)c(C)n2C(=O)c1ccc(Cl)cc1`, the molecule was called inactive in [9]. In addition, the half-maximal activity concentration (AC50) in test [8] was 7.64 µM (active).
